TbPYK inhibitor = blocks Trypanosoma brucei pyruvate kinase; Q57TT1; TbPYK enzyme, Kinase-Glo Plus ATP luminescence, 45 min; Potency, µM (series often up to 76.8 µM), most hits filed as inhibitors; hit rate 0.12% among 410,000; AID 624173; further: nearly all actives have a fitted effect of over 50% in size
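Luminescence from Kinase-Glo Plus, added after a 45-minute room-temperature reaction, served as the end-point read-out. The enzyme and substrate were preincubated with compound before ADP (130 uM final) initiated turnover. Concentration-effect curves came from normalized qHTS data.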
Giardia FBPA inh-1 = blocks Giardia fructose-bisphosphate aldolase activity; Potency, µM (top dose mostly 59.6 µM), actives largely listed as inhibitors; A8B2U2; hit rate 0.71% among 290,000; purified Giardia FBPA; further: nearly all actives have a fitted effect of over 55% in size
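Giardia FBPA (40 nM reagent) was preincubated 10 min at RT with compound (up to 57.5 uM final), then substrate plus GAPDH/TPI/NAD/arsenate coupling system with diaphorase/resazurin was added; resorufin fluorescence (525/598 nm) was read after 20 min.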
LmPK inhibitor = blocks Leishmania mexicana pyruvate kinase activity; Q27686; purified LmPK, Kinase-Glo ATP luminescence, 1 h; Potency, µM (doses to about 57.5 µM), most hits filed as inhibitors; hit rate 0.37% among 290,000
Target sequence (Q27686 whole entry, looked up): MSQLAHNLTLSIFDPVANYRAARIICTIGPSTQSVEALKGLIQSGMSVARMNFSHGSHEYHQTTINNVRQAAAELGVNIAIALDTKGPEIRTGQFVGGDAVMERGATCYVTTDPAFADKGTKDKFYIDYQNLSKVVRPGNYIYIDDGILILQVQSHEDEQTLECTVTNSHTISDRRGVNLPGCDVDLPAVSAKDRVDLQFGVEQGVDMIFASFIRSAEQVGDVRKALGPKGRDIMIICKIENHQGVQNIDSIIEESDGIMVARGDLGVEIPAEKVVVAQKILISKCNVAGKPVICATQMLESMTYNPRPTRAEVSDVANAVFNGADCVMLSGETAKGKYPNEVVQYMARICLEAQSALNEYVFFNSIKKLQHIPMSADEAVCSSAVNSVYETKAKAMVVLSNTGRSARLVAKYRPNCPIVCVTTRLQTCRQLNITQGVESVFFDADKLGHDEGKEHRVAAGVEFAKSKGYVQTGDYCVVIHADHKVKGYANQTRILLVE
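Kinase-Glo luminescence read after 1 h RT reaction of 0.1 nM LmPK with 0.5 mM PEP and 0.1 mM ADP. Activity scaled between uninhibited and enzyme-free controls.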
NS1 inh = influenza NS1 inhibition | Potency, µM (highest dose often 46.1 µM) | hit rate 0.4% among 270,000 | AID 2326; calls by dose curve; further: actives are rising curves; nearly all actives have a fitted effect of over 50% in size
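In this qHTS, NS1 from influenza A is expressed in budding yeast, where it slows growth. Cells are switched from glucose to 2% galactose medium (pH 6.0, -URA), treated with compound, and growth recovery is read at OD600.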
AMA1 RON2 block = disrupts binding of P. falciparum AMA1 to RON2 | AlphaScreen AMA1-biotinylated RON2 peptide binding | Potency, µM (series often up to 58.2 µM), hits mostly inhibitors | hit rate 0.2% among 360,000; further: nearly all actives have a fitted effect of over 45% in size
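AMA1 (3D7) with his tag at 25 nM final met compounds first, then biotinylated RON2 peptide at 25 nM; detection used donor plus acceptor beads, 10 µg/mL apiece, read by AlphaScreen after 30 min at room temperature.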
Giardia growth = inhibitors of Giardia lamblia growth; Giardia lamblia trophozoite growth inhibition; AID 2785; hit rate 5% among 1,500; shares compounds with Giardia FBPA inh-1; Potency, µM (series often up to 57.5 µM), most hits filed as inhibitors;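 further: trophozoites exposed to compound for 48 h at 37 °C; nearly all actives have a fitted effect of over 70% in size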
Mammalian tox = mammalian cytotoxicity of Giardia aldolase inhibitor hits. shares compounds with Giardia FBPA inh-1. mammalian cell viability counter-screen, qHTS. Potency, µM (top dose mostly 57.5 µM), usual class: inhibitors. hit rate 4% among 1,500. AID 2786;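 further: Chinese hamster ovary cells used as mammalian cytotoxicity surrogate; viability measured as cellular ATP by luminescence; compound exposure lasted 48 h before reading; nearly all actives have a fitted effect of over 60% in size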
Giardia FBPA inh-2 = confirmation of Giardia fructose-bisphosphate aldolase inhibitors. shares compounds with Giardia FBPA inh-1. purified Giardia aldolase enzyme activity, qHTS. Potency, µM (titrated, usually from 57.5 µM), actives largely listed as inhibitors. hit rate 5% among 1,500; further: nearly all actives have a fitted effect of over 45% in size
Rabbit FBPA inh = selectivity test for Giardia aldolase inhibitors: rabbit aldolase | shares compounds with Giardia FBPA inh-1 | Rabbit muscle FBPA enzyme inhibition, selectivity counter-screen | Potency, µM (highest dose often 57.5 µM), most hits filed as inhibitors | hit rate 4% among 1,500 | AID 2794; further: nearly all actives have a fitted effect of over 60% in size
GAPDH coupling = GAPDH inhibition flagged for Giardia aldolase hits | shares compounds with Giardia FBPA inh-1 | GAPDH coupling enzyme counterscreen, biochemical, qHTS | Potency, µM (titrated, usually from 57.5 µM), usual class: inhibitors | hit rate 6% among 1,500 | AID 2795; further: nearly all actives have a fitted effect of over 55% in size
Numbers stand for hits; . = inactive; ? = inconclusive; / = no result shown; ! = not active in a repeat; [ ] = remark or other dose. Rows were chosen to be rich in hits. Some 1.2% of all compounds tested hit in one or more screens of this group. Unless noted, the call rests on the fitted dose curve; in most records, active means well fitted curve in the direction sought with a large enough effect; inconclusive means small, poorly fitted or top-dose-only effect, or another doubt; inactive means no such curve, though single readings can be large; an effect the other way counts as inactive or inconclusive.

SMILES	TbPYK inhibitor	Giardia FBPA inh-1	LmPK inhibitor	NS1 inh	AMA1 RON2 block	Giardia growth	Mammalian tox	Giardia FBPA inh-2	Rabbit FBPA inh	GAPDH coupling
N#CCCN(CCC#N)S(=O)(=O)c1ccc(C(=O)Nc2nnc(C3=COCCO3)o2)cc1	.	15.8µM	.	.	.	?	.	.	.	.
COc1ccc(-c2cc(=O)c3ccccc3o2)cc1OC	/	7.9µM	/	/	/	.	?	?	?	.
COc1ccc(CCNC(=O)c2cc(-c3ccc(Cl)cc3)on2)cc1OC	.	/	/	/	/	/	/	/	/	/
Nc1ncnc(Sc2ncccn2)c1[N+](=O)[O-]	.	18µM	.	.	.	.[10.4 µM]	?	.	.	.
CC(=O)Nc1ccc(S(=O)(=O)N2CCN(Cc3cccnc3)CC2)cc1	.	?	.	.	.	/	/	/	/	/
COc1cccc(COCC(O)Cn2cnc3cc(C)c(C)cc32)c1 (stereo unspecified)	.	19.9µM	.	/	.	.[10.4 µM]	.	.	.	.
O=C1[C@H]2[C@H]3[C@H](O)[C@H](O)C/C(=N/OC[C@@H](O)COCc4ccco4)[C@@H]3CC[C@@H]2C(=O)N1C[C@@H]1CCCO1	/	.[12.9 µM]	/	/	/	/	/	/	/	/
O=C1C[C@@H](c2ccccc2Cl)N1S(=O)(=O)c1ccccc1[N+](=O)[O-]	/	.	/	/	/	/	/	/	/	/
Cc1nnc(SCC2=C(C(=O)O)N3C(=O)C(NC(=O)Cn4nc(C(F)F)cc4C)C3SC2)s1 (stereo unspecified)	.	14µM	.	/	.	.[10.4 µM]	.	.	.	.
Cc1ccc(C(=O)N/C(=C\c2ccc(-c3ccccc3[N+](=O)[O-])o2)C(=O)NCCCN(C)C)cc1	.	?	.	.	.	/	/	/	/	/
CCOc1ccccc1NC(=O)CCc1nc(-c2cccc(C)c2)no1	.	/	/	/	/	/	/	/	/	/
CC1(C)CC(Cc2nc(=S)[nH][nH]2)C(=O)O1 (stereo unspecified)	.	6.3µM	.	/	.	.	.	.	.	.
CCOC(=O)c1c[nH]c2cc(OCC(C)C)c(OCC(C)C)cc2c1=O	.	/	/	/	/	/	/	/	/	/
C=CCNCCCOc1ccc(Cl)cc1C(C)(C)C	.	18µM	.	.	.	.	.	.	.	.
Nc1cccnc1Sc1cccc(Cl)c1	.	1µM	.	.	.	.	.	.	.	.
CC(=O)NC(=S)Nc1cccc2ccc(C)nc12	.	.	.	.	.	/	/	/	/	/
C=CCN=c1scc(C)n1/N=C/c1ccc(O)c(O)c1	?	22µM	.	/	.	.	.	.	.	.
CCCn1nnc(NC(=O)/C=C/c2ccco2)n1	.	.	.	.	.	/	/	/	/	/
S=C(Nc1ccccc1)Nc1nccs1	.	0.63µM!	.	.	.	.	20µM	.	.	.
S=c1[nH]nc(Cc2ccccc2)n1-c1ccccc1	?	.	?	.	.	/	/	/	/	/
O=C(CCn1c(=O)oc2ccccc21)NCCN1CCc2ccccc2C1	.	15.8µM	.	.	.	.[10.4 µM]	.	.	.	.
Cc1ccc(CN2CCC(N3CC(C)OC(C)C3)CC2)cc1 (stereo unspecified)	.	16µM	.	.	.	?	.	.	.	.
O=C(c1ccccc1)N1CCN(CCc2ccccc2)CC1	.	.	.	.	.	/	/	/	/	/
Cc1snc(SCC(=O)c2ccc(F)cc2)c1C#N	.	.	.	/	.	/	/	/	/	/
N#Cc1ccccc1NC(=O)COC(=O)c1cccs1	.	/	/	/	.	/	/	/	/	/
SMILES	TbPYK inhibitor	Giardia FBPA inh-1	LmPK inhibitor	NS1 inh	AMA1 RON2 block	Giardia growth	Mammalian tox	Giardia FBPA inh-2	Rabbit FBPA inh	GAPDH coupling
Cc1ccc(OCCOCCN2CCN(C)CC2)c(C(C)(C)C)c1	.	13µM	.	.	?	.	.	.	.	.
CC(=O)N1CCN(C(=O)CSc2nc3c(cnn3-c3ccccc3)c(=O)[nH]2)CC1	.	40µM	.	.	.	?	.	.	.	.
Cn1ncnc2c(=O)n(C)c(=O)nc1-2	.	0.5µM	.	.	.	13µM	8.9µM	3.2µM	4.5µM	2.5µM
Cc1ccc(CN2CCN(C(=O)c3ccncc3)CC2)cc1	.	18µM	.	.	.	.	.	.	.	.
COc1ccc(OC)c(NC(=O)C2C3CCC(C3=C(C)C)C2C(=O)O)c1 (stereo unspecified)	.	3.5µM	.	.	.	.	.	?	?	?
N#Cc1ccccc1NC(=S)NC(=O)c1cccs1	.	10µM	.	.	.	?	.	?	?	?
C1CCN(CC[C@@H]2CCCCN2)CC1	/	/	/	.	/	/	/	/	/	/
COc1ccc2[nH]cc(CCNc3ccnc(-c4ccc(N(C)C)cc4)n3)c2c1	/	.	/	/	/	/	/	/	/	/
O=P(O)(O)CP(=O)(O)O	.	6.3µM	.	.	/	.	.	.	.	.
CCOC(=O)c1cnc(-c2ccc(C(F)(F)F)cn2)[nH]c1=O	.	5µM	.	.	.	?	.	.	.	.
O=C(Oc1ccccc1)N1CCC2(CC1)CN(c1ncccn1)C2	.	.	/	/	/	/	/	/	/	/
Cc1nc(NC(=O)CN2CC(C)OC(C)C2)sc1C(=O)N(C)C (stereo unspecified)	.	11µM	.	.	.	.	.	.	.	.
Cn1nnc(NC(=S)NC(=O)/C=C/c2ccco2)n1	.	3.5µM	.	.	.	.	.	.	.	.
Clc1cccc(CN2CCN(Cc3ccco3)CC2)c1	.	14µM	.	.	?	.	.	.	.	.
O=C(Nc1nnc(C2=COCCO2)o1)c1ccc(S(=O)(=O)N2CCCC2)cc1	.	3.54µM	.[11.5 µM]	/	.	.	.	.	.	.
CCN(CCNCC(O)COc1ccccc1C(C)C)c1cccc(C)c1 (stereo unspecified)	.	22µM	.	.	?	.	.	.	.	.
COc1ccc2cc(/C=N/O)c(Cl)nc2c1	.	.	.	/	.	/	/	/	/	/
O=c1c(=O)n(O)c2ccccc2n1O	.	18µM	.	.	.	?	.	.	.	.
COc1ccc(CN2C(=O)c3ccccc3C2=O)cc1	.	.	.	.	.	/	/	/	/	/
Fc1ccc(C2=CC(c3cccs3)n3nnnc3N2)cc1 (stereo unspecified)	.	.	.	.	.	/	/	/	/	/
Cc1cc(C)nc(N2N=C(C(F)(F)F)CC2=O)n1	.	11µM	.	.	.	.	.	.	.	.
